Measurements from the supplement of paper PMC4188521.

compound: CCc1cnn2c(NCc3ccc[n+]([O-])c3)cc(N3CCCC[C@H]3CCO)nc12 [dinaciclib]; assay: cell viability remaining relative to DMSO control; higher = less cytotoxic (more viable cells); conditions: 100 nM; 24 h
Procedure: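 Solid tumor cell lines were treated with dinaciclib (100 nM) for 24 hr. Viability was measured by CellTiter-Glo ATP luminescence and expressed as % of DMSO-treated control wells (mean of 2-6 plates, triplicate wells per plate).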

Target	cell viability remaining [%]
HS934T	124
HS895T	92.4
SW1573	99
COLO679	68.6
HCT8	51.3
PC3	66.2
TOV112D	16
NCI-H2110	56.9
ESS1	73.5
KATOIII	87.5
HEC59	67.6
OV7	73.4
CAL51	43.8
MDAMB175VII	36
H661	34.6
COLO829	24.8
CORL105	49
H292	51.5
H23	41.9
T84	76.2

Target	cell viability remaining [%]
RMGI	83.4
ES2	52.5
SW1783	72.9
C32	83
HCC1187	21.6
H1793	91.3
DETROIT562	34.6
H1568	28.7
CAPAN2	51.4
RKO	49.6
HMCB	37.5
LOVO	88.9
SW48	55.8
A2058	18.4
HS746T	83
GRM	47
SKBR3	51.1
KPL1	50.2
H460	52.2
COLO800	36.9
